# Reference: PubChem BioAssay (NCI)
# The panel holds about 79,000 compounds, 15% with a hit somewhere; the sample as a whole holds those more often. A number with no mark means an inactive call. Activity calls are given as the source filed them. No stated cut-off is given here; in the data, active means growth inhibition above about 70%; inactive means the rest.
# What was measured:
# [1] = NCI Yeast Anticancer Drug Screen. Data for the rad50 strain (AID 155);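 further: 0% = growth of vehicle-only cultures of the same strain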; conditions: S. cerevisiae rad50 strain growth inhibition, active compounds read high
# How it was run: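 Yeast carrying a defined DNA repair defect were exposed to test compounds, and growth was compared with vehicle-treated controls to give percent inhibition.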
# [2] = NCI Yeast Anticancer Drug Screen. Data for the mec2-1 strain (AID 157); conditions: S. cerevisiae mec2-1 strain, active compounds read high
# How it was run: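 Readout is yeast growth inhibition, normalised to vehicle-treated controls, in the mec2-1 strain exposed to compound.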
# [3] = NCI Yeast Anticancer Drug Screen. Data for the sgs1 mgt1 strain (AID 161);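 further: 0% = growth of cultures given vehicle only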; conditions: S. cerevisiae sgs1 mgt1 strain, active compounds read high
# How it was run: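 Compounds are added to genetically altered yeast, and growth is compared with cultures given vehicle alone to give percent inhibition.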
# [4] = NCI Yeast Anticancer Drug Screen. Data for the cln2 rad14 strain (AID 165);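 further: 0% = growth equal to vehicle treated cultures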; conditions: S. cerevisiae cln2 rad14 strain, active compounds read high
# How it was run: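 Relative to vehicle controls, growth inhibition of compound-treated cln2 rad14 yeast was recorded.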
# [5] = NCI Yeast Anticancer Drug Screen. Data for the bub3 strain (AID 167); conditions: S. cerevisiae bub3 mutant strain, active compounds read high
# How it was run: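 Compounds were applied to a genetically altered yeast strain carrying a cell-cycle control defect. Growth inhibition was scored against vehicle-treated controls.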
# [6] = NCI Yeast Anticancer Drug Screen. Data for the mlh1 rad18 strain (AID 175); conditions: S. cerevisiae mlh1 rad18 strain growth inhibition, active compounds read high
# How it was run: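 Test agents were incubated with a yeast strain of defined genotype (DNA damage repair defect). Inhibition of growth was derived by comparison with vehicle-exposed cultures.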
# [7] = at 5.0 µM (retest, dose inferred, filed as 0.5)
# [8] = at 50.0 µM (retest, dose inferred, filed as 5.0)
SMILES,"growth inhibition [1, 7]","growth inhibition [1, 8]",growth inhibition ([1]; at 50.0 µM),"growth inhibition [2, 7]","growth inhibition [2, 8]",growth inhibition ([2]; at 50.0 µM),"growth inhibition [3, 7]","growth inhibition [3, 8]",growth inhibition ([3]; at 50.0 µM),"growth inhibition [4, 7]","growth inhibition [4, 8]",growth inhibition ([4]; at 50.0 µM),"growth inhibition [5, 7]","growth inhibition [5, 8]",growth inhibition ([5]; at 50.0 µM),"growth inhibition [6, 7]","growth inhibition [6, 8]",growth inhibition ([6]; at 50.0 µM)
CC(=O)/C(=C\c1c(Cl)cccc1Cl)C(=O)CCN(C)C,18%,99% (active),75.8% (active),17%,99% (active),70.5% (active),8%,99% (active),81.6% (active),25%,99% (active),41.2%,27%,99% (active),65.8%,16%,99% (active),67.9%
CCC(C)(C[NH-])C[NH-].[Cl][Pt+2][Cl],13%,27%,28%,19%,28%,45.9%,18%,28%,3.9%,26%,34%,10.4%,11%,28%,-14.7%,25%,42%,-17.6%
N#Cc1c(-c2ccc(Cl)cc2)c(C#N)c(=O)n(NS(=O)(=O)c2ccccc2)c1S,51%,83% (active),39.6%,29%,78% (active),86.2% (active),30%,93% (active),81.3% (active),46%,63%,19.4%,50%,88% (active),70.8% (active),36%,71% (active),77.5% (active)
Cc1cc(N(CCOS(C)(=O)=O)CCOS(C)(=O)=O)ccc1C=Nc1cc(Br)c(O)c(Br)c1,4%,71% (active),82.5% (active),-93%,63%,72.6% (active),2%,53%,84.2% (active),4%,43%,50.4%,2%,24%,21.1%,22%,91% (active),95.8% (active)
NS(=O)(=O)c1ccc(NC(=O)Cc2nc3ccccc3s2)cc1,36%,99% (active),91% (active),40%,99% (active),91% (active),54%,100% (active),93.2% (active),31%,94% (active),90.7% (active),49%,99% (active),92% (active),65%,99% (active),91.2% (active)
COc1ccc2c(Cc3ccc(O)cc3)cncc2c1O,-1%,6%,8.65%,-8%,26%,51.5%,-3%,16%,-7.15%,5%,4%,91.8% (active),-5%,-4%,71.5% (active),6%,27%,97.6% (active)
OC(C1CCCC1=N/N=C1/CCCC1C(O)(C(F)(F)Cl)C(F)(F)Cl)(C(F)(F)Cl)C(F)(F)Cl (configuration not stated),-2%,22%,86.3% (active),-2%,25%,89.3% (active),-4%,7%,90.9% (active),1%,26%,88.8% (active),0%,11%,91.8% (active),-3%,33%,92% (active)
COc1ccc(C(C)=O)c(OC(=O)c2ccccc2)c1OC(=O)c1ccccc1,-22%,9%,5.05%,-1%,7%,10.2%,-21%,-10%,-12.1%,2%,11%,-3%,-10%,-1%,1.15%,-1%,4%,-0.9%
Cc1cccc2c(CC(=O)O)cccc12,-5%,78% (active),78.7% (active),7%,82% (active),77.7% (active),1%,81% (active),52.5%,19%,61%,71.8% (active),-1%,95% (active),75% (active),4%,88% (active),78.5% (active)
COc1cc(/C=C2\S/C(=N/Nc3nc(-c4ccc(Br)cc4)cs3)NC2=O)cc(OC)c1OC,-2%,67%,84.8% (active),-23%,74% (active),76.2% (active),-9%,86% (active),97.8% (active),-6%,71% (active),80.2% (active),31%,97% (active),95.3% (active),2%,75% (active),91.5% (active)
COC(=O)C1CCN(Cc2ccccc2)CC1=O (configuration not stated),38%,57%,89.3% (active),48%,51%,92.1% (active),77% (active),100% (active),93.2% (active),83% (active),100% (active),90% (active),81% (active),98% (active),90% (active),37%,47%,89.9% (active)
C[C@]12C[C@H](c3ccccc3)Nc3ccccc3N1C(c1ccccc1)=NO2,0%,83% (active),64.5%,-13%,80% (active),59.7%,21%,80% (active),81.5% (active),9%,74% (active),54.4%,6%,87% (active),67.4%,-8%,88% (active),71% (active)
CC12C(=O)N(CC(=O)O)C(=O)C1(C)C1c3ccccc3C2c2ccc3ccccc3c21 (configuration not stated),7%,97% (active),98.7% (active),1%,98% (active),95.9% (active),2%,98% (active),99% (active),-8%,99% (active),99% (active),1%,96% (active),95.6% (active),0%,98% (active),95.8% (active)
COc1cccc2c1C(=O)c1c(O)c3c(c(O)c1C2=O)C[C@@](O)(C(=O)CO)C[C@@H]3OC1CC(N)CC(C)O1 (some centres not stated),81% (active),98% (active),89.3% (active),24%,98% (active),90.4% (active),61%,99% (active),90.1% (active),63%,98% (active),85% (active),76% (active),99% (active),88.9% (active),69%,97% (active),92% (active)
COC(=O)C1(Cc2ccccc2)Cc2c(C)ccc(C)c2C1=O (configuration not stated),-4%,12%,43.1%,-3%,16%,19.2%,13%,42%,61.6%,-1%,2%,39.2%,28%,62%,64.2%,-2%,13%,70.2% (active)
O=c1sc(=S)[nH]c2ccccc12,-3%,10%,76.8% (active),6%,43%,69.1%,3%,41%,78.9% (active),-4%,3%,71.5% (active),-1%,7%,67.5%,16%,31%,72.2% (active)
CCCN(CCC)c1ccc(Cc2ccc(N(CCC)CCC)cc2N)c(N)c1,-3%,96% (active),97.8% (active),-5%,98% (active),98.3% (active),-6%,99% (active),44.5%,-1%,91% (active),97% (active),-1%,96% (active),96.8% (active),-5%,95% (active),98.1% (active)
Cc1ccc2c(ccc3ccccc32)c1,-23%,42%,74.3% (active),1%,10%,16.4%,-7%,16%,57.5%,-25%,-12%,10.2%,-15%,38%,71% (active),-67%,39%,34.6%
CCOC(=O)c1ccc2c(c1)Cc1cc([N+](=O)[O-])ccc1-2,1%,65%,43.6%,-2%,37%,15.8%,7%,72% (active),51%,-97%,12%,4.15%,43%,89% (active),80.8% (active),7%,57%,58.1%
